# Unmarked numbers belong to inactive results.
# Columns and labels:
# [1] = test system: Falciformispora senegalensis CBS197.79; assay: growth relative to untreated control; higher = less inhibition, active = 20 or less
# How it was run: (§1)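 Growth was expressed as metabolic activity relative to the untreated growth control, with both corrected using a blank of medium plus dye. Hyphal fragments of M. mycetomatis MM55 or F. senegalensis CBS197.79 were suspended to 68–72% transmission at 660 nm in colourless RPMI 1640 containing L-glutamine and MOPS. In 96-well plates they were exposed to compound at 100 or 25 µM for 7 days at 37 °C, and viability was read with MTS (2 h, 490 nm) or resazurin (600 nm).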
# [2] = test system: Madurella mycetomatis MM55; assay: as above
# How it was run: as §1
SMILES,growth ([1]; 25 µM),growth ([1]; 100 µM),growth ([2]; 25 µM),growth ([2]; 100 µM)
COc1ccc2cc1Oc1ccc(cc1)C[C@H]1c3cc(c(OC)cc3CCN1C)Oc1c(OC)c(OC)cc3c1[C@H](C2)N(C)CC3,33.4%,20.6%,3.29% (active),3.62% (active)
COc1ccc2nc3cc(Cl)ccc3c(Nc3cc(CN4CCCC4)c(O)c(CN4CCCC4)c3)c2n1,107%,15% (active),76.3%,40%
C[C@H](CS)C(=O)N1CCC[C@H]1C(=O)O,109%,91.7%,77.5%,95.8%
CCS(=O)(=O)N1CC(CC#N)(n2cc(-c3ncnc4[nH]ccc34)cn2)C1,102%,104%,94.3%,80.3%
C[C@H]1O[C@@H](O[C@H]2[C@@H](O)C[C@H](O[C@H]3[C@@H](O)C[C@H](O[C@H]4CC[C@@]5(C)[C@H](CC[C@@H]6[C@@H]5CC[C@]5(C)[C@@H](C7=CC(=O)OC7)CC[C@]65O)C4)O[C@@H]3C)O[C@@H]2C)C[C@H](O)[C@@H]1O,99.1%,98%,94.5%,73.2%
CC(N)CCn1c(Nc2cc(Cl)cc(C(F)(F)F)c2)nc2cnc(NC3CCCC3)nc21 (configuration not stated),10.9% (active),17.2% (active),11.2% (active),7.25% (active)
CNCc1[cH-]ccc1CNc1ccnc2cc(Cl)ccc12.[Fe+2].c1cc[cH-]c1,10.2% (active),14.6% (active),2.78% (active),2.49% (active)
O=C(NCCN1CCCCC1)c1cncc(-c2ccc(Cl)c(Cl)c2)c1,95.7%,30.1%,52.1%,5.8% (active)
CN(C)CCNC(=O)c1ccc(Nc2nccc(-c3ccc(Cl)c(Cl)c3)n2)cc1,24.5%,43.3%,5.83% (active),4.93% (active)
NC(=O)c1nc(F)cnc1O,114%,102%,83.1%,84.1%
COc1ccc(-c2cnc3c(-c4ccccc4)c(-c4ccccc4)nn3c2N)cc1OC,93.2%,83.3%,86.3%,70.2%
CCOc1ccc(C=C2NCCc3cc(OCC)c(OCC)cc32)cc1OCC,112%,106%,73.2%,48%
O=C(NC1CCNCC1)c1ccc(Nc2nccc(-c3ccc(Cl)cc3)n2)cc1,98%,10% (active),37.4%,6.07% (active)
C[C@H](/N=C(\N)c1cc2c(F)cc(F)cc2[nH]1)c1ccccc1,98.5%,15.3% (active),35%,5.98% (active)
CN(C)CCOc1ccc2nc(-c3cccc(OCc4ccccc4)c3)[nH]c2c1C#N,50.2%,11.4% (active),4.87% (active),5.16% (active)
CCCCN(CCCC)CC(O)c1cc(Cl)cc2c1-c1ccc(Cl)cc1/C2=C/c1ccc(Cl)cc1 (configuration not stated),98.7%,96.3%,107%,87.9%
COC(=O)N[C@H](C(=O)N1CCC[C@H]1c1ncc(-c2ccc(-c3ccc(-c4cnc([C@@H]5CCCN5C(=O)[C@@H](NC(=O)OC)C(C)C)[nH]4)cc3)cc2)[nH]1)C(C)C,114%,99.8%,82.5%,85.6%
CCOC(=O)C1=C(CC)NC2=C(C(=O)CC(C)(C)C2)C1c1ccc(Br)cc1 (configuration not stated),82.3%,87%,106%,73.2%
COc1ccc(Cl)cc1-c1nc(C(=O)NCCN2CCCCC2)c(C(C)C)s1,94.5%,77.6%,14.8% (active),6.6% (active)
CCN1CCN(Cc2ccc(Nc3ncc(F)c(-c4cc(F)c5nc(C)n(C(C)C)c5c4)n3)nc2)CC1,101%,105%,80.5%,85.2%
O=C1NCCN1CCN1CCC(c2cn(-c3ccc(F)cc3)c3ccc(Cl)cc23)CC1,7.42% (active),19.4% (active),5.95% (active),4.92% (active)
COc1ccc(-c2nc3c(NCc4ccccc4)nccc3[nH]2)c(OC)c1,63.7%,26.6%,6.23% (active),7.79% (active)
N#Cc1cccc(C(=O)NC2CCN(c3ccnc(Nc4ccc(F)cc4)n3)C2)c1 (configuration not stated),89.5%,88.1%,84.1%,85.8%
FC(F)(F)c1cc(Cl)cc(Nc2nc3cnc(NC4CCC4)cc3[nH]2)c1,70.6%,10.8% (active),109%,27%

SMILES,growth ([1]; 25 µM),growth ([1]; 100 µM),growth ([2]; 25 µM),growth ([2]; 100 µM)
NC(=O)C(c1ccccc1)(c1ccccc1)[C@@H]1CCN(CCc2ccc3c(c2)CCO3)C1,95.3%,97.9%,106%,79.1%
CC(C)Oc1ccc(-c2nc(-c3cccc4c3CC[C@@H]4NCCO)no2)cc1C#N,9.29% (active),6.46% (active),3.06% (active),3.42% (active)
O=C(Nc1cc(Cl)cc(Cl)c1O)c1c(O)c(Cl)cc(Cl)c1Cl,89.9%,12.5% (active),39%,3.21% (active)
O=C(c1ccc(Nc2nccc(-c3cc(Cl)cc(C(F)(F)F)c3)n2)cc1)N1CC2(COC2)C1,96%,96.8%,62.9%,50.6%
C=CCNc1nc(NCC=C)nc(N2CCN(C(c3ccc(F)cc3)c3ccc(F)cc3)CC2)n1,105%,91.3%,91.8%,83.9%
N#Cc1ccc(-c2n[nH]c3ccc(-c4n[nH]c(CC(F)(F)F)n4)cc23)cc1,94%,98.3%,109%,114%
CCOC(=O)c1c(CSc2ccccc2)n(C)c2cc(Br)c(O)c(CN(C)C)c12,103%,97.8%,98.5%,75.4%
CC(C)Nc1cc2c(cn1)nc(Nc1cc(Cl)cc(C#N)c1)n2C1CCNCC1,97.8%,106%,106%,79.1%
O=C(CCCN1CCC(O)(c2ccc(Cl)cc2)CC1)c1ccc(F)cc1,103%,14.2% (active),76.2%,4.14% (active)
NS(=O)(=O)c1cc2c(cc1Cl)NC=NS2(=O)=O,103%,103%,108%,96.2%
FC(F)(F)c1cc(Cl)cc(Nc2nc3cnc(NCC4CC4)nc3n2C2CCNCC2)c1,95%,17.6% (active),53.7%,4.76% (active)
Cc1cccnc1-c1noc(-c2ccccc2)n1,99.3%,98%,49.2%,87.4%
CC(C)(C)NC(=O)[C@@H]1CN(Cc2cccnc2)CCN1C[C@@H](O)C[C@@H](Cc1ccccc1)C(=O)N[C@H]1c2ccccc2C[C@H]1O,105%,103%,113%,90.8%
CC(C)C[C@H](NC(=O)[C@H](Cc1ccccc1)NC(=O)c1cnccn1)B(O)O,103%,93.7%,113%,85.1%
Fc1ccc([C@@H]2CCNC[C@H]2COc2ccc3c(c2)OCO3)cc1,101%,15.3% (active),5.94% (active),3.06% (active)
Cn1cnc2c(F)c(Nc3ccc(Br)cc3Cl)c(C(=O)NOCCO)cc21,96.9%,103%,110%,86.3%
CCN(CC)Cc1cc(Nc2ccnc3cc(Cl)ccc23)ccc1O,89.8%,88.3%,81.3%,43.4%
OCCN1CCN(CCCN2c3ccccc3Sc3ccc(C(F)(F)F)cc32)CC1,1.11% (active),8.28% (active),3.76% (active),3.71% (active)
CC(C)c1cc(Oc2ccccc2)cc(C(C)C)c1NC(=S)NC(C)(C)C,89.5%,90.7%,111%,166%
O[C@@H](CNC[C@H](O)[C@H]1CCc2cc(F)ccc2O1)[C@@H]1CCc2cc(F)ccc2O1,5.42% (active),12.3% (active),5.79% (active),3.82% (active)
O=C(NC1CCN(CCOc2ccc(Cl)cc2)CC1)c1c[nH]c2ccncc2c1=O,73.5%,84.8%,90.2%,102%
O=C1NCN(c2ccccc2)C12CCN(CCCC(c1ccc(F)cc1)c1ccc(F)cc1)CC2,3.66% (active),14.7% (active),7.29% (active),5.27% (active)
CCOc1ccc(Cc2nccc3cc(OCC)c(OCC)cc23)cc1OCC,108%,105%,80.9%,83%
CC(C)c1nc(CN(C)C(=O)N[C@H](C(=O)N[C@@H](Cc2ccccc2)C[C@H](O)[C@H](Cc2ccccc2)NC(=O)OCc2cncs2)C(C)C)cs1,101%,104%,74.1%,82.2%

# — the supplement of paper PMC11172423
